Measured values taken from PMC12864922, “TDP-43 directly inhibits mRNA accumulation in neurites through modulation of mRNA stability”.
In all, about 9,900 sequences were measured (“r (bound/input frequency ratio)”: median about 0.7, highest 2% from about 6.5 on). This is one part of a sample in which the highest values are shown more often than they occur.

B1: ENSMUSG00000061578.134|Ksr2|58:63;126:130;148:163;199:203 (ssRNA)
RNA: GGGAGUUCUACAGUCCGACGAUCGCUUCGAUAUCCGCAUGCUAAUGGCUUCCCCCAAAGUCCCGAGUCCUGAGAACCGGGGCUGUGGCAAGAGAGUUCUGCACACAUCUCUCUGUGGGGCUAGCAAUGCCGGGGUUAAGUUCUCCCUCGGUGAUGGAGACGGUCCUGGCAUACCAUGAUGGGUUACAUGGCACACACACACACACAAACUGUUUACAAUGGUCUCCCUGCCUCUCACGGGCACACAUCCAGGAGAAUGCACAUAGAGAGGUUCUGUGGUCUCUGCUGUCGCCUGGUGCUGAAUCUCUUGCGGUCGCACUAGUGUGGAAUUCUCGGGUGUCAAGG
B2: ENSMUSG00000029636.224|Wasf3|112:116;205:212 (ssRNA)
RNA: GGGAGUUCUACAGUCCGACGAUCGCUUCGAUAUCCGCAUGCUAUUGCAGAGGGACCAGGACACUGCCUUCCCUUAGGUGCAUUAUUUACGUGGCCUGCAGCUCUUAAUAUCUCUCACUGUUUAUGAAAAGAAAGAUUCAGAUCCGGGGUGACAUACACACAGUUGACAGGGAAUGCCUGUGGGAUAAUUAAAAAUGGUUUUUGCUCAUGAGUUUGGGAUGUCACCCAGCCGCCCACAUCGCCUGCUAACACACACGACGCCUGUCCGCUUGGCCAGCUAUCCUGUAACACCUGCCAGUAGUAGCUCUUGCGGUCGCACUAGUGUGGAAUUCUCGGGUGUCAAGG
B3: ENSMUSG00000031028.392|Tub (ssRNA)
RNA: GGGAGUUCUACAGUCCGACGAUCGCUUCGAUAUCCGCAUGCUAAGCUCCUGGUGAUAAUGCCUUUUCUUGACCACUGGCGCUGUGAACACAGGCUAAUGGACUUCAGAUACCAGGGCCCCGGGAUCACCUGGGUUAGCCUCUCCCACAGGAAGAUCCCUUACCCCUCAUCCCCUCUUCUUUUUGGUCCUUGGCUGGGUAGCAAAUUGGUGAGAAGAGCAGCCUAGUCUGUAAGAGUGCAGGGCAGCUGGAACCUUAGGCAGCUCCUCUGUAUGCUACCGGCUCCACACCCUAACACUCUCCACCUCUUGCGGUCGCACUAGUGUGGAAUUCUCGGGUGUCAAGG
B4: ENSMUSG00000029028.200|Lrrc47 (ssRNA)
RNA: GGGAGUUCUACAGUCCGACGAUCGCUUCGAUAUCCGCAUGCUAUGUACCAGCACACAGCUGCCAUCCCUCGAGCCACAGUGCCUGGUCCUAAGGACCCAGCAGCUGCACAGAGGACUUGGUGGCCCCGUGCCUUGCCAUCUGGCUGAGAAGAGAACCAGACCCUCAGCCUUCCCCCUCGACACCUUCUCGUUGGUGACCUCUGACCUUAAAGGACCAUUUCUACCUUCUGUAAAAGAACACCUGUUUGGGGUUGCGUGCGGCUUUCAUCCUAAGGCCGUGCGAGAGCCGUUAGCUGUCAGAACCUCUUGCGGUCGCACUAGUGUGGAAUUCUCGGGUGUCAAGG
B5: ENSMUSG00000061578.980|Ksr2 (ssRNA)
RNA: GGGAGUUCUACAGUCCGACGAUCGCUUCGAUAUCCGCAUGCUAAUCCAUGACUCAGAAUUUUCCAGAGACCCAAUCCCUCGGGGUCCACUUAGUGAUGGGACCAUACAAGAGUUUAUUUCCAAUUAGAGAAUUGGGUCAACUGGGAAAGGCUUCUUUCCUGGUAACCCUGCUACUGAUACUAUGUUGAAACAGGAAUCGACUCUAACUGCUUUUUGGCCUCUUCCCUGCACGGGAGUCUCAAAAUCAAGUUUUUACCCAGUGGCCUCUGGGAUCCACUCUCUCUACUCCUGAACUCUUAAAACCUCUUGCGGUCGCACUAGUGUGGAAUUCUCGGGUGUCAAGG
B6: ENSMUSG00000061578.705|Ksr2 (ssRNA)
RNA: GGGAGUUCUACAGUCCGACGAUCGCUUCGAUAUCCGCAUGCUAUUGAGGUGCCUUCCUGUAGUCUCUUGUGUCAUCUUCUUCUAAGACCACUAAUAACACCGCCUUUCUCCUUGAUCCGGGCCUCAGACCUCUUCAGAGAUUCUUUCUCUGAAUGUACGUGGGGGACUCCAACAGAUGUUGGGAGAAGACUCAAUAUGAGCAUACGGGGUCAUUGUUCAAUCCUGUAUCAAGACCUUGGAGUUGUCUAAGGCUGUGGGUUUUAAAUACCUGCUGCAGGCCUCCCAUCUCUGGCUCUUUGUUUCCUCUUGCGGUCGCACUAGUGUGGAAUUCUCGGGUGUCAAGG
B7: ENSMUSG00000058297.34|Spock2 (ssRNA)
RNA: GGGAGUUCUACAGUCCGACGAUCGCUUCGAUAUCCGCAUGCUAGAAGUCAGUGCGGAGGACCCUGGCUCCAGUGGGGGAGGACUGGGGAGUGUGGCUUGUGUGUAUGUGUGAUAUGAGAUGUGUGUGUAUGAUGUGAGAUGUGAGUGUGUGAUGUGAGAUGUGUGUAUGUGAGAUGUGUGUGUGUGUGUGUGUGUGUGUGAUGUGAGUCACCCAAAGGUCCCUAUGUUAUUGAUUUUCAAAUGCACACUUUCACACACAAGGAUACACUAACAGACCAAAAUCAAUGAGAUGUCCCUGAUCCUCUCUUGCGGUCGCACUAGUGUGGAAUUCUCGGGUGUCAAGG
B8: ENSMUSG00000058297.35|Spock2 (ssRNA)
RNA: GGGAGUUCUACAGUCCGACGAUCGCUUCGAUAUCCGCAUGCUAAGUGCGGAGGACCCUGGCUCCAGUGGGGGAGGACUGGGGAGUGUGGCUUGUGUGUAUGUGUGAUAUGAGAUGUGUGUGUAUGAUGUGAGAUGUGAGUGUGUGAUGUGAGAUGUGUGUAUGUGAGAUGUGUGUGUGUGUGUGUGUGUGUGUGAUGUGAGUCACCCAAAGGUCCCUAUGUUAUUGAUUUUCAAAUGCACACUUUCACACACAAGGAUACACUAACAGACCAAAAUCAAUGAGAUGUCCCUGAUCCUGCCCCUCUCUUGCGGUCGCACUAGUGUGGAAUUCUCGGGUGUCAAGG
B9: ENSMUSG00000058297.42|Spock2 (ssRNA)
RNA: GGGAGUUCUACAGUCCGACGAUCGCUUCGAUAUCCGCAUGCUAGUGGCUUGUGUGUAUGUGUGAUAUGAGAUGUGUGUGUAUGAUGUGAGAUGUGAGUGUGUGAUGUGAGAUGUGUGUAUGUGAGAUGUGUGUGUGUGUGUGUGUGUGUGUGAUGUGAGUCACCCAAAGGUCCCUAUGUUAUUGAUUUUCAAAUGCACACUUUCACACACAAGGAUACACUAACAGACCAAAAUCAAUGAGAUGUCCCUGAUCCUGCCCCUCAGCCCAACACCUGGAAUCCCUGCCCUGCCUAAUCAGCCCUACUCUUGCGGUCGCACUAGUGUGGAAUUCUCGGGUGUCAAGG
B10: ENSMUSG00000058297.32|Spock2 (ssRNA)
RNA: GGGAGUUCUACAGUCCGACGAUCGCUUCGAUAUCCGCAUGCUACAAAUGGAUCCGGAAGUCAGUGCGGAGGACCCUGGCUCCAGUGGGGGAGGACUGGGGAGUGUGGCUUGUGUGUAUGUGUGAUAUGAGAUGUGUGUGUAUGAUGUGAGAUGUGAGUGUGUGAUGUGAGAUGUGUGUAUGUGAGAUGUGUGUGUGUGUGUGUGUGUGUGUGAUGUGAGUCACCCAAAGGUCCCUAUGUUAUUGAUUUUCAAAUGCACACUUUCACACACAAGGAUACACUAACAGACCAAAAUCAAUGAGAUCUCUUGCGGUCGCACUAGUGUGGAAUUCUCGGGUGUCAAGG
B11: ENSMUSG00000058297.32|Spock2|59:63;67:80;89:100;114:120;129:138;144:169 (ssRNA)
RNA: GGGAGUUCUACAGUCCGACGAUCGCUUCGAUAUCCGCAUGCUACAAAUGGAUCCGGAAGUCAGUGCGGAGGACCCUGGCUCCAGUGGGGGAGGACUGGGGACACACGCUACACACAUACACACAUAUGAGAACACACACAUACAUGUGAGAUGUGACACACACAUGUGAGAACACACAUACUGAGAACACACACACACACACACACACACACAUGUGAGUCACCCAAAGGUCCCUAUGUUAUUGAUUUUCAAAUGCACACUUUCACACACAAGGAUACACUAACAGACCAAAAUCAAUGAGAUCUCUUGCGGUCGCACUAGUGUGGAAUUCUCGGGUGUCAAGG
B12: ENSMUSG00000058297.36|Spock2 (ssRNA)
RNA: GGGAGUUCUACAGUCCGACGAUCGCUUCGAUAUCCGCAUGCUAGAGGACCCUGGCUCCAGUGGGGGAGGACUGGGGAGUGUGGCUUGUGUGUAUGUGUGAUAUGAGAUGUGUGUGUAUGAUGUGAGAUGUGAGUGUGUGAUGUGAGAUGUGUGUAUGUGAGAUGUGUGUGUGUGUGUGUGUGUGUGUGAUGUGAGUCACCCAAAGGUCCCUAUGUUAUUGAUUUUCAAAUGCACACUUUCACACACAAGGAUACACUAACAGACCAAAAUCAAUGAGAUGUCCCUGAUCCUGCCCCUCAGCCCCUCUUGCGGUCGCACUAGUGUGGAAUUCUCGGGUGUCAAGG
B13: ENSMUSG00000058297.34|Spock2|47:51;55:68;77:88;102:108;117:126;132:157 (ssRNA)
RNA: GGGAGUUCUACAGUCCGACGAUCGCUUCGAUAUCCGCAUGCUAGAAGUCAGUGCGGAGGACCCUGGCUCCAGUGGGGGAGGACUGGGGACACACGCUACACACAUACACACAUAUGAGAACACACACAUACAUGUGAGAUGUGACACACACAUGUGAGAACACACAUACUGAGAACACACACACACACACACACACACACAUGUGAGUCACCCAAAGGUCCCUAUGUUAUUGAUUUUCAAAUGCACACUUUCACACACAAGGAUACACUAACAGACCAAAAUCAAUGAGAUGUCCCUGAUCCUCUCUUGCGGUCGCACUAGUGUGGAAUUCUCGGGUGUCAAGG
B14: ENSMUSG00000058297.33|Spock2|53:57;61:74;83:94;108:114;123:132;138:163 (ssRNA)
RNA: GGGAGUUCUACAGUCCGACGAUCGCUUCGAUAUCCGCAUGCUAGAUCCGGAAGUCAGUGCGGAGGACCCUGGCUCCAGUGGGGGAGGACUGGGGACACACGCUACACACAUACACACAUAUGAGAACACACACAUACAUGUGAGAUGUGACACACACAUGUGAGAACACACAUACUGAGAACACACACACACACACACACACACACAUGUGAGUCACCCAAAGGUCCCUAUGUUAUUGAUUUUCAAAUGCACACUUUCACACACAAGGAUACACUAACAGACCAAAAUCAAUGAGAUGUCCCUCUCUUGCGGUCGCACUAGUGUGGAAUUCUCGGGUGUCAAGG
B15: ENSMUSG00000058297.33|Spock2 (ssRNA)
RNA: GGGAGUUCUACAGUCCGACGAUCGCUUCGAUAUCCGCAUGCUAGAUCCGGAAGUCAGUGCGGAGGACCCUGGCUCCAGUGGGGGAGGACUGGGGAGUGUGGCUUGUGUGUAUGUGUGAUAUGAGAUGUGUGUGUAUGAUGUGAGAUGUGAGUGUGUGAUGUGAGAUGUGUGUAUGUGAGAUGUGUGUGUGUGUGUGUGUGUGUGUGAUGUGAGUCACCCAAAGGUCCCUAUGUUAUUGAUUUUCAAAUGCACACUUUCACACACAAGGAUACACUAACAGACCAAAAUCAAUGAGAUGUCCCUCUCUUGCGGUCGCACUAGUGUGGAAUUCUCGGGUGUCAAGG

Molecular target: TDP-43 (Homo sapiens, UniProt Q13148 1-414)
Sequence (Q13148 whole entry): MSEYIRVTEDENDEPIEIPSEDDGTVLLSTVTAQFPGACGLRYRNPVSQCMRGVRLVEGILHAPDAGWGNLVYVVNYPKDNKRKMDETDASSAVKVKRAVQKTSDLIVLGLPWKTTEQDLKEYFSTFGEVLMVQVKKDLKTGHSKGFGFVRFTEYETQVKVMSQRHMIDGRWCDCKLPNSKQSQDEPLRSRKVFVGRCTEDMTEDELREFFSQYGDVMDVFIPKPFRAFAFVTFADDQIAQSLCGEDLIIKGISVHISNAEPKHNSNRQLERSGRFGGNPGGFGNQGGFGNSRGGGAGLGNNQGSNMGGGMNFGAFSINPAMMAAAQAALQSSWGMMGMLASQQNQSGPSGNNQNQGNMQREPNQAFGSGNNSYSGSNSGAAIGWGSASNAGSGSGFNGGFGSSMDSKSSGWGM
Experiment: RNA Bind-n-Seq with designed 260-mer pool; 25 mM Tris-HCl, 150 mM KCl, 3 mM MgCl2, BSA (printed 500 mg/mL), 20 units/mL SUPERase IN; pH not stated; 500 nM RNA pool, 1 h, 4 C; TDP-43 5, 50, 500 nM; high values mean tight binding
Conditions: protein: recombinant; tags: SBP (GST cleaved off with PreScission; pGEX-GST-SBP)
Summary of the method: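 Recombinant SBP-tagged TDP-43 at 5, 50 or 500 nM was captured on streptavidin beads, then incubated 1 h at 4 °C with 500 nM of an in vitro-transcribed 260-nt 3′ UTR oligo pool in 25 mM Tris-HCl, 150 mM KCl, 3 mM MgCl2, BSA and SUPERase IN. Bound RNA was washed, eluted with biotin, reverse transcribed, PCR-amplified and sequenced. Binding is R, each oligo's mapped-read-normalized abundance in the bound sample divided by its abundance in input. Duplicates used two independent protein batches.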

Row | Binder | binding signal
1 | B1 | 1.51 R (bound/input frequency ratio)
2 | B2 | 1.64 R (bound/input frequency ratio)
3 | B3 | 0.459 R (bound/input frequency ratio)
4 | B4 | 0.283 R (bound/input frequency ratio)
5 | B5 | 0.19 R (bound/input frequency ratio)
6 | B6 | 0.309 R (bound/input frequency ratio)
7 | B7 | 8.82 R (bound/input frequency ratio)
8 | B8 | 8.03 R (bound/input frequency ratio)
9 | B9 | 5.18 R (bound/input frequency ratio)
10 | B10 | 7.46 R (bound/input frequency ratio)
11 | B11 | 3.96 R (bound/input frequency ratio)
12 | B12 | 5.98 R (bound/input frequency ratio)
13 | B13 | 2.69 R (bound/input frequency ratio)
14 | B14 | 2.93 R (bound/input frequency ratio)
15 | B15 | 8.02 R (bound/input frequency ratio)
